Laboratory results reported in PubChem BioAssay AID602449 (Sanford-Burnham Center for Chemical Genomics, 2012).
Among all 360,000 compounds or so, about 5,000 (1.4%) were called active. Only a selection was taken, and actives are over-represented in it overall. A number with no mark means an inactive call.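 How the source made its calls: active means inhibition of 50% or more, scaled per plate between neutral and stimulator controls; inactive means the rest.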

Experiment: mitochondrial permeability transition pore inhibitors, primary screen, biochemical, isolated mouse mitochondria, absorbance (AID 602449);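 further: 0% = DMSO wells given calcium and 100% = 1 mM EGTA wells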
Details: Ca2+ swelling absorbance, 30 min, at 10 µM, hits give high values

Row | SMILES | inhibition
1 | O=C(NCc1ccccc1Cl)NC(=O)c1csc([N+](=O)[O-])c1 | 1%
2 | O=c1cc(O)c(-c2cccc(C(F)(F)F)c2)c(Cl)[nH]1 | 3.7%
3 | Cc1ccc(C(=O)OCC(=O)NC2CCCCCCC2)cc1C | -1.2%
4 | CCN1C[C@@H]2[C@@H]3C(=O)N(C)C(=O)[C@@H]3[C@](C)(C1=O)N2C(=O)c1ccccc1 | -0.4%
5 | O=C(Nc1nc2ccc([N+](=O)[O-])cc2s1)c1ccncc1 | 68.5% (active)
6 | CCOC(=O)c1cc(=O)c2ccc(OCc3ccccc3)cc2o1 | 0.1%
7 | Cc1ccc(CS(=O)(=O)CCC(=O)NC2CC2)cc1 | -1.1%
8 | Cc1ccc(C(=O)Nc2c(-c3ccccc3)[nH][nH]c2=O)cc1 | -0.8%
9 | CCOC(=O)C1CCCN(C(=O)c2cccc3ccccc23)CC1 (centres undefined) | 0%
10 | S=C(NCC1COc2ccccc2O1)Nc1ccc(Br)cc1 (centres undefined) | 91.4% (active)
11 | COc1ccc2oc(-c3cccc(NC(=O)CSc4ccc(Cl)cc4)c3)nc2c1 | 86.6% (active)
12 | CCCc1ccc(-c2c(C)sc(NC(=O)c3ccnn3C)c2C#N)cc1 | 99.7% (active)
13 | Cc1occc1-c1nnc(SCC(=O)NC2(C#N)CCCC2)n1C | -0.8%
14 | COc1cccc(NC(=O)Cn2cnc3sc(C)c(S(=O)(=O)N4CCN(C)CC4)c3c2=O)c1 | 0.8%
15 | CC1(C(=O)NNC(=S)NCC2CCCO2)CC1(Cl)Cl (centres undefined) | -1.4%
16 | O=C(Cc1c(F)cccc1Cl)Nc1ncc([N+](=O)[O-])s1 | 61.9% (active)
17 | O=C(Nc1cccc(-c2cccc(Cl)c2)c1)C1CCN(C2CCC2)CC1 | 65.4% (active)
18 | O=S(=O)(Nc1ccccc1Br)c1cccs1 | 1.3%
19 | COc1cc(C)c(Cl)cc1S(=O)(=O)n1ccnc1 | 0.5%
20 | CSc1sc(C(=O)NNC(=O)c2ccc(Cl)cc2)c2c1C=CCC2 | 3%

Row | SMILES | inhibition
21 | COC(=O)[C@]12CCCCC=C1N(Cc1ccccc1)C(=O)[C@H](CC(=O)NCc1ccc(C)o1)C2 | -0.1%
22 | c1ccc(-c2cc3c(NCC4COc5ccccc5O4)ncnc3s2)cc1 (centres undefined) | 91.4% (active)
23 | CCN(CC)S(=O)(=O)c1ccc(N(C)Cc2cccc(OC)c2OC)nc1 | 3.9%
24 | CCc1c(C)sc(NC(=O)c2cccs2)c1C(N)=O | -0.6%
25 | Cc1ccc(NC(=O)OCCNC(=O)c2ccncc2)cc1 | -2.2%
26 | N#Cc1nc(N)nc(N(c2ccccc2)c2ccccc2)n1 | 0%
27 | Cc1cccc(C(=O)OCC(=O)NC(C)C2CC3CCC2C3)c1O (centres undefined) | 0.9%
28 | Cc1nc(C)c2c(c1C(F)(F)F)-c1ccccc1C2(F)F | -0.4%
29 | CCOc1cc(-c2nc3cc(C)ccn3c2NCC2CCCO2)ccc1O (centres undefined) | -0.2%
30 | COc1ccc(C(=O)COC(=O)CN2C(=O)C3CC=CCC3C2=O)c(OC)c1 (centres undefined) | -2.3%
31 | O=C(Nn1cnc2ccccc2c1=O)c1ccc(F)cc1Cl | 0.6%
32 | CC1CCCC(C)N1C(=O)COC(=O)c1ccccc1C(=O)c1ccccc1 (centres undefined) | -1.2%
33 | CCOC(=O)c1sc(NC(=O)CSc2nc(C)cc(C(F)(F)F)n2)c(C#N)c1C | 13.1%
34 | O=C(COC(=O)c1ccc(NS(=O)(=O)c2cccs2)cc1O)Nc1ccc(F)cc1 | 4.7%
35 | O=C(c1ccc(N2CCCC2=O)cc1)N1CCN(c2ccc(C(F)(F)F)cc2[N+](=O)[O-])CC1 | 74.9% (active)
36 | O=C(Nc1ccccc1)c1ccc2nsnc2c1 | -1.8%
37 | COC(=O)Cc1ccc(NC(=S)NCc2ccco2)cc1 | -0.8%
38 | CS(=O)(=O)N(CC(=O)N1CCOCC1)c1cccc(Cl)c1Cl | -0.3%
39 | CS(=O)(=O)c1sc(C(=O)NC(=S)Nc2ccc(OC(F)(F)F)cc2)c2c1C=CCC2 | 53.1% (active)
40 | COc1ccc2sc(N(CCCN(C)C)C(=O)c3ccc(S(=O)(=O)N(C)C4CCCCC4)cc3)nc2c1 | 82.5% (active)

Row | SMILES | inhibition
41 | CC(=O)N1c2ccc(S(=O)(=O)N3CCCC(C(=O)Nc4ccc(C)cc4C)C3)cc2CC1C (centres undefined) | 0.4%
42 | CCC(C(=O)NC(C)(C)C)n1c(-c2ccccc2)nc2ccccc21 (centres undefined) | 1.2%
43 | CCCC(=O)N1CCC1(C)C(=O)Nc1ccc(-n2cncn2)cc1 (centres undefined) | -1.3%
44 | CCOC(=O)c1oc2c(CN3CCN(C)CC3)c(O)ccc2c(=O)c1-c1ccc(Br)cc1 | 9.1%
45 | COc1ccc(OC)c(S(=O)(=O)N(C)CC(=O)N2CCN(c3ccccc3)CC2)c1 | -2.8%
46 | COc1ccc(C2=NS(=O)(=O)N(C)C(C(=O)NC(C)c3ccccc3)=C2)cc1 (centres undefined) | -1.4%
47 | S=C(NCCc1ccccc1)N1CCn2cccc2C1c1ccncc1 (centres undefined) | -5.1%
48 | CS(=O)(=O)N(CC(=O)Nc1ccc(F)cc1)C1CCCCC1 | 1.1%
49 | Cc1cc(C(=O)CSc2nc(N)cc(=O)[nH]2)c(C)n1Cc1ccco1 | 64.3% (active)
50 | O=S(=O)(NCCCc1ccccc1)c1ccc(Br)cc1 | 13.4%
51 | N#C[C@]1(S(=O)(=O)c2ccccc2)C[C@@H]2ON=C(c3cccc(Br)c3)[C@@H]2C1 | 72.4% (active)
52 | O=C1[C@@H]2C(c3cccnc3)=NO[C@@H]2C(=O)N1c1ccc(Cl)cc1Cl | 2.7%
53 | S=C(Nc1ccccc1)Nc1ccc2ccccc2c1 | 67.5% (active)
54 | COc1cc(S(=O)(=O)Nc2ncn[nH]2)ccc1Cl | -1.7%
55 | COC(=O)c1ccccc1NC(=O)CN(Cc1ccc(Cl)cc1)S(C)(=O)=O | 0.4%
56 | CCCOc1ccc(Cc2c(O)nc(SC)[nH]c2=O)cc1C | 0.9%
57 | CSc1ccc(/C=N/NC(=O)c2cccc(Cl)c2)cc1 | 3%
58 | O=C(NNC(=S)NCc1ccccc1)c1ccc(OC(F)F)cc1 | -1.2%
59 | COc1cccc(NC(=O)CSc2nnc(Cc3ccc(OC)c(OC)c3)o2)c1 | -0.5%
